In paper PMC7862700, “An all-to-all approach to the identification of sequence-specific readers for epigenetic DNA modifications on cytosine”:

Legend:
Assay in all cases: DAPPL (digital affinity profiling via proximity ligation, sequencing); 10 mM Tris-HCl pH 7.5, 50 mM NaCl, 1 mM DTT, 4% glycerol, room temperature, 30 min; GST-TFs on glutathione beads, 16-mer random dsDNA library, 0.1% formaldehyde crosslink after washing; high values mean tight binding
FLI1 = target: T1, FLI1 (Homo sapiens, UniProt Q01543 1-452); settings: protein: recombinant; tags: N-terminal GST; dsDNA, one strand shown
T1 sequence: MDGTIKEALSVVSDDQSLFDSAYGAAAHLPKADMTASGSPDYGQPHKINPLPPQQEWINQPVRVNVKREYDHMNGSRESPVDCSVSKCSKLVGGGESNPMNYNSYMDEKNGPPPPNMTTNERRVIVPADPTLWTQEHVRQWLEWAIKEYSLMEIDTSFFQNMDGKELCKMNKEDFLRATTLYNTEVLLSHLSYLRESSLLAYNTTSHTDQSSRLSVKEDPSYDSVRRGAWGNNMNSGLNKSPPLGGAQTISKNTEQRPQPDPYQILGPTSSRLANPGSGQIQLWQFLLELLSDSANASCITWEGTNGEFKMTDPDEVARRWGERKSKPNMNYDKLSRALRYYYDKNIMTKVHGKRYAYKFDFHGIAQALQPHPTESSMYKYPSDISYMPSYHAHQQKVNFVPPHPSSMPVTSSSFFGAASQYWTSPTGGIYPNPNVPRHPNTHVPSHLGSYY
Procedure, shortened: (§1)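 A tag-only sample was pooled with DNA-barcoded human transcription factors that had been expressed in yeast as GST fusions and captured on glutathione beads. The pools were incubated for 30 min at room temperature with 200 nmole of a random double-stranded 16-mer DNA library in Tris/NaCl/DTT/glycerol buffer, then washed, crosslinked with 0.1% formaldehyde, proximity-ligated (BsaI/T4 ligase, 1 h, 37 °C), PCR-amplified and sequenced on an Illumina NextSeq500. Binding signal is each hexamer's read frequency for a factor divided by its frequency for the tag-only sample.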

ELK1 = target: T2, ELK1 (Homo sapiens, UniProt P19419 1-428); settings: protein: recombinant; tags: N-terminal GST; dsDNA, one strand shown
T2 sequence: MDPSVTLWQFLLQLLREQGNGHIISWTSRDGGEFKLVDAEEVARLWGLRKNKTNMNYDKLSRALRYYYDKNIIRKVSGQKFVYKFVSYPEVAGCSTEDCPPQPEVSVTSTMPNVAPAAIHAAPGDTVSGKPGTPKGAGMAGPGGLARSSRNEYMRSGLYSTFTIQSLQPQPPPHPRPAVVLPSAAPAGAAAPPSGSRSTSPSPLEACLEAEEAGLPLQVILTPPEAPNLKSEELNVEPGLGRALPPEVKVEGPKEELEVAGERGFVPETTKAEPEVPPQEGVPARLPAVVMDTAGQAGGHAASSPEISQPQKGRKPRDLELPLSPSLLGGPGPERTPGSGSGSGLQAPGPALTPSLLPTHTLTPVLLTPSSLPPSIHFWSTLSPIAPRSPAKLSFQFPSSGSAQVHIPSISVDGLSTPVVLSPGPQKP
Procedure, shortened: as §1

GABPA = target: T3, GABPA (Homo sapiens, UniProt Q06546 1-454); settings: protein: recombinant; tags: N-terminal GST; dsDNA, one strand shown
T3 sequence: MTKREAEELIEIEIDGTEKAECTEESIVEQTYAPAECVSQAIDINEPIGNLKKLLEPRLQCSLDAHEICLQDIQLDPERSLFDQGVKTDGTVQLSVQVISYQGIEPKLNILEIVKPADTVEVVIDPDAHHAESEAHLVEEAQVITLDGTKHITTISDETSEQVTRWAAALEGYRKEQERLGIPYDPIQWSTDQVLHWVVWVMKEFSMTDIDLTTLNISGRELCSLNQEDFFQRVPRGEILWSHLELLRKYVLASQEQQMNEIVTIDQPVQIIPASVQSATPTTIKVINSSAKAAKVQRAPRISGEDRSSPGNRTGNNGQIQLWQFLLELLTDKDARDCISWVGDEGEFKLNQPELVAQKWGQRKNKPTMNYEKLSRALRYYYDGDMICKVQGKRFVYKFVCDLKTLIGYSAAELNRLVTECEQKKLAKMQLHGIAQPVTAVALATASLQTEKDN
Procedure, shortened: as §1

ERG = target: T4, ERG (Homo sapiens, UniProt P11308 1-479); settings: protein: recombinant; tags: N-terminal GST; dsDNA, one strand shown
T4 sequence: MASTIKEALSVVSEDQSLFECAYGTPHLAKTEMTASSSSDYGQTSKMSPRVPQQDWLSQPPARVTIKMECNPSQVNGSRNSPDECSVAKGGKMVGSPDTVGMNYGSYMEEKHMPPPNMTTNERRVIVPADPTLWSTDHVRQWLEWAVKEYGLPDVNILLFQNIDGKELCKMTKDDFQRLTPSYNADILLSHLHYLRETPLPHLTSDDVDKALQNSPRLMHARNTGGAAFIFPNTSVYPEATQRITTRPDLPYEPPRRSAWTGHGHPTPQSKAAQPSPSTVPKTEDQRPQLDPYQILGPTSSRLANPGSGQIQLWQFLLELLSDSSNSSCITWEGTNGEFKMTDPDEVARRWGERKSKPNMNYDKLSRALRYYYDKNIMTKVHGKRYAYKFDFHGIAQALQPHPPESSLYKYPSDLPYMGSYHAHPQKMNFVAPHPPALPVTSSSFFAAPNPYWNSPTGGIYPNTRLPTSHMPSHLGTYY
Procedure, shortened: as §1

ELF1 = ELF1 (Homo sapiens, UniProt P32519 1-619); settings: protein: recombinant; tags: N-terminal GST; dsDNA, one strand shown
ELF1, sequence (P32519 whole entry): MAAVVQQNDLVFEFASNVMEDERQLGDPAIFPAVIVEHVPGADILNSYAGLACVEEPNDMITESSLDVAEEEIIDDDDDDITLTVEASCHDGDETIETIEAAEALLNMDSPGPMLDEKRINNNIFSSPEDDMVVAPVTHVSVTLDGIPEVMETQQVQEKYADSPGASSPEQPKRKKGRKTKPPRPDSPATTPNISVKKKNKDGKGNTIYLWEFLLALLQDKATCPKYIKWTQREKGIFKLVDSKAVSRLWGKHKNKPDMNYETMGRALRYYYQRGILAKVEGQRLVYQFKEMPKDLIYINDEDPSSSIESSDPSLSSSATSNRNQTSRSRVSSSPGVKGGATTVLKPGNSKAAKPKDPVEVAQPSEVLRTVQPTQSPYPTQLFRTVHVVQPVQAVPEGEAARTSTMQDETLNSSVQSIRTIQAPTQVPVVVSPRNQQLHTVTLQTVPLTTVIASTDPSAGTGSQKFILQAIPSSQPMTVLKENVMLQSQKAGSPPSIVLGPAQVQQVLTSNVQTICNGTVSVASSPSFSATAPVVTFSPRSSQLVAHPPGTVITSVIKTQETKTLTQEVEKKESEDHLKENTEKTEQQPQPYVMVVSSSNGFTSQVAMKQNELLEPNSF
Procedure, shortened: as §1

EHF = target: T5, EHF (Homo sapiens, UniProt Q9NZC4 1-300); settings: protein: recombinant; tags: N-terminal GST; dsDNA, one strand shown
T5 sequence: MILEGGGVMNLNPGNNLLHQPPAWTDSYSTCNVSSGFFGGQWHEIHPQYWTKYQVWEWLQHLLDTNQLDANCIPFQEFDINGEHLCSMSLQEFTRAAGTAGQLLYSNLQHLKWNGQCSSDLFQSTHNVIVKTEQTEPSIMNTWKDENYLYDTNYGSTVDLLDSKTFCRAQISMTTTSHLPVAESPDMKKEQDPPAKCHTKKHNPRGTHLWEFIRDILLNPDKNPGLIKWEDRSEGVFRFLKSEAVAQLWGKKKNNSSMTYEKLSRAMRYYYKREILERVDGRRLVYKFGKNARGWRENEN
Procedure, shortened: as §1

SPI1 = SPI1 (Homo sapiens, UniProt P17947 1-270); settings: protein: recombinant; tags: N-terminal GST; dsDNA, one strand shown
Procedure, shortened: as §1

SPIB = SPIB (Homo sapiens, UniProt Q01892 1-262); settings: protein: recombinant; tags: N-terminal GST; dsDNA, one strand shown
SPIB, sequence (Q01892 whole entry): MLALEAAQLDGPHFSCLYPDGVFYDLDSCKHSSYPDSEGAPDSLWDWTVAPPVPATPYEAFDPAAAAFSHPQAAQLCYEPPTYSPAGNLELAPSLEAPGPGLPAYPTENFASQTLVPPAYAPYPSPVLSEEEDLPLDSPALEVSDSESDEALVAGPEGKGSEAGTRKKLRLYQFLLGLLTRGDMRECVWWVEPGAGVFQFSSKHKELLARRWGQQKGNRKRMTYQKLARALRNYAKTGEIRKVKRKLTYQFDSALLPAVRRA
Procedure, shortened: as §1

ELK3 = target: T6, ELK3 (Homo sapiens, UniProt P41970 1-407); settings: protein: recombinant; tags: N-terminal GST; dsDNA, one strand shown
T6 sequence: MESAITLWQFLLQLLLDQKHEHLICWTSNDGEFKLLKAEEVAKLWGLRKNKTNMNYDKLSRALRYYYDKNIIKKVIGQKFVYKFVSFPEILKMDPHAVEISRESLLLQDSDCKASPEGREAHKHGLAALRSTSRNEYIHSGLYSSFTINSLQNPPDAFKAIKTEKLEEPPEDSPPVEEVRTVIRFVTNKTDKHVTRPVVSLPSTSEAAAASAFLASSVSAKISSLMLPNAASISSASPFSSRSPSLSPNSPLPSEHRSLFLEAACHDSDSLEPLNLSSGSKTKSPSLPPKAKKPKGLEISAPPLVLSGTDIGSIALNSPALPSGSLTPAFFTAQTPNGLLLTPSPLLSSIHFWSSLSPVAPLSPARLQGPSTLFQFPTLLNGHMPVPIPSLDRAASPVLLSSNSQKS
Procedure, shortened: as §1

FEV = target: T7, FEV (Homo sapiens, UniProt Q99581 1-238); settings: protein: recombinant; tags: N-terminal GST; dsDNA, one strand shown
T7 sequence: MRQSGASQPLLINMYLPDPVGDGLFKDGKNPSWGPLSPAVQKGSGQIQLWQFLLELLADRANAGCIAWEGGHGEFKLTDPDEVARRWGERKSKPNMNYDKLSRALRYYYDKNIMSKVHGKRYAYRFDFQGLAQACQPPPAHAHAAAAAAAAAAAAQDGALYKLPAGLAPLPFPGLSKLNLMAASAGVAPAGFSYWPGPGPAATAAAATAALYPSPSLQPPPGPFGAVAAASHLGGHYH
Procedure, shortened: as §1

ETV5 = ETV5 (Homo sapiens, UniProt P41161 1-510); settings: protein: recombinant; tags: N-terminal GST; dsDNA, one strand shown
ETV5, sequence (P41161 whole entry): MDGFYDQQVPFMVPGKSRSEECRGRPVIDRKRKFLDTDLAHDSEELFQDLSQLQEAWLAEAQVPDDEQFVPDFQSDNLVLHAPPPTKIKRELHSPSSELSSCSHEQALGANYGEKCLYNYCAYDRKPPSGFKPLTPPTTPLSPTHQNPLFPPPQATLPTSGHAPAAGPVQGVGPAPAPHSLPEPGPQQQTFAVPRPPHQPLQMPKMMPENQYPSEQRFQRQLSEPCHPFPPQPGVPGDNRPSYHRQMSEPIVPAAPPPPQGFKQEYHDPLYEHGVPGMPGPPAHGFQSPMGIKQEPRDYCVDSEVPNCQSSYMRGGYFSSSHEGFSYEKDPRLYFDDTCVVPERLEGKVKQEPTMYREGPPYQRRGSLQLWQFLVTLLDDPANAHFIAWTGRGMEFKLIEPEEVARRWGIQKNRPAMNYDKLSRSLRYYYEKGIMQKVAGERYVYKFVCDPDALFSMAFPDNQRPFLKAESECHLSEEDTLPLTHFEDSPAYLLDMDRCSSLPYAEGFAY
Procedure, shortened: as §1

HSF1 = HSF1 (Homo sapiens, UniProt Q00613 1-529); settings: protein: recombinant; tags: N-terminal GST; chain copies: 3; dsDNA, one strand shown
HSF1, sequence (Q00613 whole entry): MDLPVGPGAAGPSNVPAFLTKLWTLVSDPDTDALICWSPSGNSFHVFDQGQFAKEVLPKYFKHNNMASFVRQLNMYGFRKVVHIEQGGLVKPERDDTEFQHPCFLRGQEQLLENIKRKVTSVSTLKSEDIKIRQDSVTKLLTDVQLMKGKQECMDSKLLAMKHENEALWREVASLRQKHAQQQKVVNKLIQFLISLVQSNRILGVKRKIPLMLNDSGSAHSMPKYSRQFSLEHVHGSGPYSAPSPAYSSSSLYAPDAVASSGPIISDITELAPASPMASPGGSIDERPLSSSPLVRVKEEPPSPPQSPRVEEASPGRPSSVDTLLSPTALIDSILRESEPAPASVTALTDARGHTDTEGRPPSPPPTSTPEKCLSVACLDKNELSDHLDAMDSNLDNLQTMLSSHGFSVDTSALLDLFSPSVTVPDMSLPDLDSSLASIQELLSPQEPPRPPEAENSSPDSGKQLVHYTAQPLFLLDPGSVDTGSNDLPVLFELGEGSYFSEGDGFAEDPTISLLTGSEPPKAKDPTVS
Procedure, shortened: as §1

SPIC = target: T8, SPIC (Homo sapiens, UniProt Q8N5J4 1-248); settings: protein: recombinant; tags: N-terminal GST; dsDNA, one strand shown
T8 sequence: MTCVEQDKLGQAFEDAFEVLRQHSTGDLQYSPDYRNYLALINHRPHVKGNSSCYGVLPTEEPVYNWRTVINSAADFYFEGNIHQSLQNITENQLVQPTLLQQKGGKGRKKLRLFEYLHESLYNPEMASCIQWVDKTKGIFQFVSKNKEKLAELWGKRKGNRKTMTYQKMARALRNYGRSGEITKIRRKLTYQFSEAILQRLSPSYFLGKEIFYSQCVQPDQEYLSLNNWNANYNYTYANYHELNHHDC
Procedure, shortened: as §1

ELF4 = ELF4 (Homo sapiens, UniProt Q99607 1-663); settings: protein: recombinant; tags: N-terminal GST; dsDNA, one strand shown
ELF4, sequence (Q99607 whole entry): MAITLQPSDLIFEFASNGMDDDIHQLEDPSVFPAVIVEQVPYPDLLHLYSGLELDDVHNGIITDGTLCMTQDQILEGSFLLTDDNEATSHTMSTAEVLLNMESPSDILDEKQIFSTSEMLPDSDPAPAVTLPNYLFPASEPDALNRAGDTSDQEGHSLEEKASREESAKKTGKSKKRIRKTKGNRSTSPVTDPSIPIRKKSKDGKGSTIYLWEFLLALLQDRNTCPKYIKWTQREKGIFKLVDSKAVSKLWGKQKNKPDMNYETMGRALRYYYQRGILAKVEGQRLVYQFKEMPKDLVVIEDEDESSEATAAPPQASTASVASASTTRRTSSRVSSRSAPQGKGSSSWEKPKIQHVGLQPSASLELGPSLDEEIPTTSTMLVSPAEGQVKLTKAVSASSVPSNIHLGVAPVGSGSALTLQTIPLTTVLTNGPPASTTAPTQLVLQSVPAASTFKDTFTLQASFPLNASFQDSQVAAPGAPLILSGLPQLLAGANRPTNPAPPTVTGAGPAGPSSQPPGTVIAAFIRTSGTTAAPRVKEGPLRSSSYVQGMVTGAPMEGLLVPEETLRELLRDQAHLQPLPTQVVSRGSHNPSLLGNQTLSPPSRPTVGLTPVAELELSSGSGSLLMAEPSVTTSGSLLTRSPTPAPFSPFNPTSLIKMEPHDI
Procedure, shortened: as §1

ELK4 = target: T9, ELK4 (Homo sapiens, UniProt P28324-2 1-405); settings: protein: recombinant; tags: N-terminal GST; dsDNA, one strand shown
T9 sequence: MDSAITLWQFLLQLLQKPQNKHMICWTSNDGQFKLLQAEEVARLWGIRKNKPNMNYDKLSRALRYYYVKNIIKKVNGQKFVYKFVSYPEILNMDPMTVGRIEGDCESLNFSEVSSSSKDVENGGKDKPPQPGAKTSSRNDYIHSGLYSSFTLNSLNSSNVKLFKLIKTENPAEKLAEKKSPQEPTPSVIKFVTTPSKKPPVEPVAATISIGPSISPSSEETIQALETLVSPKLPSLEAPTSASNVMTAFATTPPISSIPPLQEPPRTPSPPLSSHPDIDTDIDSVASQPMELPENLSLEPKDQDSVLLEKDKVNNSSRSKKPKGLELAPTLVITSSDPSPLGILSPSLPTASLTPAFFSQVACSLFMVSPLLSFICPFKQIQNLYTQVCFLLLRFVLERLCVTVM
Procedure, shortened: as §1

ETV2 = target: T10, ETV2 (Homo sapiens, UniProt O00321 1-342); settings: protein: recombinant; tags: N-terminal GST; dsDNA, one strand shown
T10 sequence: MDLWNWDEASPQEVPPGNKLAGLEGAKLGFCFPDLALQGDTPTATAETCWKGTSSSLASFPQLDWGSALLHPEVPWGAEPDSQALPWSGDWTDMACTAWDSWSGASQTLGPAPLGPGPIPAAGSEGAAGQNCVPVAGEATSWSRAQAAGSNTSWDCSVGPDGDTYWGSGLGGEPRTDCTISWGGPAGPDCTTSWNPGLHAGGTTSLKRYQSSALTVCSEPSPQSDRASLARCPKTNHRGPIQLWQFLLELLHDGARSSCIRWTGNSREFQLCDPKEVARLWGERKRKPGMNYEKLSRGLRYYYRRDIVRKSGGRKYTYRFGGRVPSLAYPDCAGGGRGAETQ
Procedure, shortened: as §1

ELF3 = target: T11, ELF3 (Homo sapiens, UniProt P78545 1-371); settings: protein: recombinant; tags: N-terminal GST; dsDNA, one strand shown
T11 sequence: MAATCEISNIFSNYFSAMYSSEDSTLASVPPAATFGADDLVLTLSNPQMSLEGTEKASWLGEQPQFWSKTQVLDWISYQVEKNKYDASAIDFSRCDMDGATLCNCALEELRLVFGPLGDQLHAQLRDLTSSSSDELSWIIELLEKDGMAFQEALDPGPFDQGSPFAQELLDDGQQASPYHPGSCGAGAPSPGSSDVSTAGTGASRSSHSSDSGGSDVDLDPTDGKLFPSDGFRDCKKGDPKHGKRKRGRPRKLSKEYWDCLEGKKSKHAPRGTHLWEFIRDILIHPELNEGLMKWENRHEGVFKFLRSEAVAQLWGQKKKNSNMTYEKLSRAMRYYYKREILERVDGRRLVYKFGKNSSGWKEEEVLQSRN
Procedure, shortened: as §1

CRX = CRX (Homo sapiens, UniProt O43186 1-299); settings: protein: recombinant; tags: N-terminal GST; dsDNA, one strand shown
CRX, sequence (O43186 whole entry): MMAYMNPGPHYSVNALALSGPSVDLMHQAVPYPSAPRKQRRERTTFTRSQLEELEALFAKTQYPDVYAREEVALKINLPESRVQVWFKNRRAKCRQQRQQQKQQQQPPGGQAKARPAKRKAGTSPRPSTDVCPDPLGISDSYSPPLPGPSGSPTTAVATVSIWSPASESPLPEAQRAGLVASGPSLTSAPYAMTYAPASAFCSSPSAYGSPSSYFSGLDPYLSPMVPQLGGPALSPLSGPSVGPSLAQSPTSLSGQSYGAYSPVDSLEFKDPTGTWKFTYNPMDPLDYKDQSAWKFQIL
Procedure, shortened: as §1

ETV1 = ETV1 (Homo sapiens, UniProt P50549 1-477); settings: protein: recombinant; tags: N-terminal GST; dsDNA, one strand shown
ETV1, sequence (P50549 whole entry): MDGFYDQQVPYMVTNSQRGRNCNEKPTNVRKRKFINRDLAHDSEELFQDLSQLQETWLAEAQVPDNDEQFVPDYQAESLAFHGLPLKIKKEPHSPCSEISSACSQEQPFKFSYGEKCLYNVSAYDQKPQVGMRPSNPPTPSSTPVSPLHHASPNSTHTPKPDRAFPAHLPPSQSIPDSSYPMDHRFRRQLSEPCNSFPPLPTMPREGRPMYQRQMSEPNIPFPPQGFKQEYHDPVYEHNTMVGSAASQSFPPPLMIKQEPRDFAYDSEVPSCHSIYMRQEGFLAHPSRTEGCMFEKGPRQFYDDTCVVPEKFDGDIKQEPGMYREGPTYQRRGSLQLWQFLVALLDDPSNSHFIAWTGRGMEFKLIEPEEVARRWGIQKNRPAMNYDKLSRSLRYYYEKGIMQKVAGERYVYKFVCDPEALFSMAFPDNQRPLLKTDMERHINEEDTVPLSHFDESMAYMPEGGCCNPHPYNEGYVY
Procedure, shortened: as §1

Sequence: CGAATT
- binding signal (FLI1): 1.13 fold enrichment (6-mer frequency, TF over GST control)
- binding signal (ELK1): 1.1 fold enrichment (6-mer frequency, TF over GST control)
- binding signal (GABPA): 1.27 fold enrichment (6-mer frequency, TF over GST control)
- binding signal (ERG): 1.23 fold enrichment (6-mer frequency, TF over GST control)
- binding signal (ELF1): 1.2 fold enrichment (6-mer frequency, TF over GST control)
- binding signal (EHF): 1.19 fold enrichment (6-mer frequency, TF over GST control)
- binding signal (SPI1): 1.22 fold enrichment (6-mer frequency, TF over GST control)
- binding signal (SPIB): 1.23 fold enrichment (6-mer frequency, TF over GST control)
- binding signal (ELK3): 1.23 fold enrichment (6-mer frequency, TF over GST control)
- binding signal (FEV): 1.14 fold enrichment (6-mer frequency, TF over GST control)
- binding signal (ETV5): 1.21 fold enrichment (6-mer frequency, TF over GST control)
- binding signal (HSF1): 1.79 fold enrichment (6-mer frequency, TF over GST control)
- binding signal (SPIC): 1.25 fold enrichment (6-mer frequency, TF over GST control)
- binding signal (ELF4): 1.17 fold enrichment (6-mer frequency, TF over GST control)
- binding signal (ELK4): 1.36 fold enrichment (6-mer frequency, TF over GST control)
- binding signal (ETV2): 1.02 fold enrichment (6-mer frequency, TF over GST control)
- binding signal (ELF3): 1.18 fold enrichment (6-mer frequency, TF over GST control)
- binding signal (CRX): 1.63 fold enrichment (6-mer frequency, TF over GST control)
- binding signal (ETV1): 1.15 fold enrichment (6-mer frequency, TF over GST control)
